The record followed here is PubChem BioAssay AID952 (NMMLSC, 2007).

Each structure is given as a SMILES string. Among all 190,000 compounds or so, about 45 (0.02%) were called active. Not all results are given here. Unmarked numbers belong to inactive results. Cut-off read from the data, not from the text of the source: active = inhibition above about 40%.

The target of this test is Bcl-2-like protein 2 (Homo sapiens) (UniProt Q92843). Description: inhibitors of Bim binding to Bcl-W, primary screen, biochemical, multiplexed, bead-based flow cytometry (AID 952).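 Note: 0% = bound tracer without compound and 100% = peptide blocker; higher means less fluorescent Bim peptide bound to Bcl-W beads.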 Conditions: Bim peptide-Bcl-W binding, at 10 µM, stronger effect = higher value. For orientation: Flow cytometry measures light scatter and fluorescence of single cells or particles in a stream.
Sequence of Bcl-2-like protein 2 (Homo sapiens) (Q92843 whole entry, looked up): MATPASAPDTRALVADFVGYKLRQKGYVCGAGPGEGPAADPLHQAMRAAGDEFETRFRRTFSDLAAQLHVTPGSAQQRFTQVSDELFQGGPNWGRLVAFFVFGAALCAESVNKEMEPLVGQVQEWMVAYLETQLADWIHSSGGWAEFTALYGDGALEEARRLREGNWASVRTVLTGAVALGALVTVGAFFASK
On to `CC1(C)CC(=O)C=C(N2CCOCC2)C1`, for which the inhibition (as a rule, the relative decrease from the control value, in per cent) is -2%. In the case of `Cc1cc(OCCCC(=O)NCCN2C(=O)S/C(=C\c3cccnc3)C2=O)ccc1Cl`, the inhibition was -3%.

`O=C(N/N=C/c1ccc(OCc2ccccc2)cc1)c1ccc(O)cc1`: the inhibition is 0%. To `CC(C)C(O)C1CCN(Cc2nc(Cc3ccccc3Cl)no2)CC1` (stereo unspecified) belongs 1%; to `CSc1ccc(/C=C/C(=O)NC23CC4CC(CC(C4)C2)C3)cc1`, -2%. In the case of `CN1CCN(/N=C/c2ccc(-c3ccc([N+](=O)[O-])cc3)o2)CC1`, the inhibition is 3%. As for `Cc1ccnc(NC(=O)CCCOc2ccccc2)c1`, the inhibition was -1%. `Cc1ccc(CCCOC(=O)C[N+]2(C)CCCC2)cc1`: the inhibition is 3%. Under `COc1ccc(-c2csc3ncnc(Oc4ccc5c(C)cc(=O)oc5c4)c23)cc1` stands -9%; under `CCn1c(SCc2ccccc2)nc2c(c1=O)SCC2`, -2%.

Consider `CCOC(=O)C1=C(CN2CCCCCC2)NC(=O)NC1c1cccc([N+](=O)[O-])c1` (stereo unspecified), for which the inhibition was -2%. Under `FC(F)Oc1ccccc1NC(=S)Nc1cccc(Cl)c1Cl` stands -3%; under `CCC(C)NC(=O)c1ccc(N2CCC3(CC2)OCCO3)c([N+](=O)[O-])c1` (stereo unspecified), -1%. As for `C=C(C)C1CC=C(C)/C(=N\NC(=O)CNc2ccccc2OC)C1` (stereo unspecified), the inhibition is 0%.

Turning to `NCCCC[C@@H]1NC(=O)[C@H](CCC(=O)O)NC(=O)c2cc([N+](=O)[O-])cc(I)c2NCC[C@@H](C(N)=O)NC1=O`, the inhibition is 2%.

Turning to `Cc1nnc(SCC(=O)N2CCOCC2)[nH]c1=O`, the inhibition is -4%. With `OCCC1CN(Cc2ccc(Oc3ncccn3)cc2)CCN1CCc1ccccc1` (stereo unspecified), the inhibition is -3%. On to `Cc1[nH]c2ccccc2c1/C=N\NC(=O)Cn1nnc(-c2ccccc2)n1`, for which the inhibition was -6%. As for `CCOC(=O)C1=NOC(Cn2cc(C(C)=O)c(=O)[nH]c2=O)C1` (stereo unspecified), the inhibition was -3%.

`CN(C)c1ccc(Nc2c3c4c(cccc4n(C)c2=O)C(=O)c2ccccc2-3)cc1`: the inhibition was 14%.

As to `C1CC1Cc1noc(CN2CCN(CC3CC3)CC2)n1`, the inhibition is -3%. Under `COC(=O)c1nn(-c2cccc(Cl)c2)ccc1=O` stands 1%; under `O=C(CC1C(=O)NCCN1CC(c1ccccc1)c1ccccc1)NCCc1cn[nH]c1` (stereo unspecified), -4%. Under `O=C(CCN1C(=O)c2ccccc2C1=O)NCCCn1ccnc1` stands 0%.

As for `Cc1cc(C)c2c(n1)sc1c(=O)n(-c3ccccc3)c(=O)[nH]c12`, the inhibition is -3%.

`Cc1ccccc1NS(=O)(=O)CCCCC(Cl)(Cl)Cl`: the inhibition was 0%. Turning to `COc1ccc(NS(=O)(=O)c2ccc(NC(=O)c3ccc(N(C)S(C)(=O)=O)cc3)cc2)cc1`, the inhibition was -8%.

Take `CCc1ccc(-n2c(SCc3cc(=O)n4cc(Br)ccc4n3)nc3[nH]ncc3c2=O)cc1`: the inhibition was -4%.

On to `COCCNC(=O)C(c1ccc(O)cc1)N(C(=O)CCC(=O)Nc1nccs1)c1ccc(C)cc1` (stereo unspecified), for which the inhibition was -3%.

Turning to `O=C(CN1CCN(S(=O)(=O)c2ccc(Br)cc2)CC1)Nc1ccccc1C(=O)c1ccccc1`, the inhibition was -9%. Turning to `O=C(NCC1COc2ccccc2O1)C1(c2ccccc2)CCCC1` (stereo unspecified), the inhibition was -1%. In the case of `OCCCC1CCCCN1Cc1nc(Cc2ccccc2Cl)no1` (stereo unspecified), the inhibition was 4%. Consider `CCOC(=O)/C(=N\Nc1cc(Cl)ccc1Cl)N1CCN(C)CC1`, for which the inhibition is -5%. Turning to `COC(=O)c1c(NC(=O)CN(c2ccc(C)c(C)c2)S(C)(=O)=O)sc2c1CCCC2`, the inhibition is -6%.

For `Cc1ccc(S(=O)(=O)N2CCCC2C(=O)OCc2nc3sc(C)c(C)c3c(=O)[nH]2)cc1` (stereo unspecified), the inhibition is -3%. To `CN(C)c1nc(N)nc(Cn2nnc(-c3ccc(C(F)(F)F)cc3)n2)n1` belongs -5%; to `CC(=O)N/N=C/c1cc2c(cc1[N+](=O)[O-])OCO2`, -2%. Under `O=C(CN1CCN(C(=S)NC2CCCC2)CC1)Nc1ccc(Oc2ccccc2)cc1` stands -12%. To `Cc1ccc2nsnc2c1NC(=O)c1ccccc1[N+](=O)[O-]` belongs 0%. Turning to `CC(C)N1CCC(N2CCN(Cc3cccnc3)CC2CCO)CC1` (stereo unspecified), the inhibition is -4%. On to `CCN(CCCNC(=O)CCn1c(=O)[nH]c2ccsc2c1=O)c1ccccc1`, for which the inhibition is 1%. On to `O=C(COC(=O)c1ccccc1C(=O)N1CCN(c2ccccc2)CC1)NCc1ccccc1`, for which the inhibition was -3%. To `O=C(CCCO)N/N=C/c1cc(Br)ccc1O` belongs -3%. Consider `CC(C)(C)CN1CCNC(=O)C1CC(=O)NC1Cc2ccccc2C1` (stereo unspecified), for which the inhibition was 1%. With `COc1ccc(C(=O)N2CCC(C(=O)Nc3ccc(C)cc3)CC2)cc1`, the inhibition was -1%. Regarding `N#Cc1ccc(-c2nc3cc(C#N)c(C#N)cc3nc2-c2ccccc2)cc1C#N`, the inhibition is 0%.

`COc1ccc(NC(=S)SC)cc1OC`: the inhibition is -2%. To `O=C(N/N=C/c1ccc([N+](=O)[O-])o1)c1cccc(S(=O)(=O)N2CCOCC2)c1` belongs 0%; to `C=CCOC(=O)C1=C[C@@H](c2ccccc2)C[C@@H](OCc2ccc(CO)cc2)O1`, 0%; to `CCC(C)(C)NC(=O)CN(C(=O)CCC(=O)Nc1cc(C)ccn1)c1ccc2c(c1)OCCO2`, 1%.

As for `Cn1c(=NC(=O)c2ccc3c(c2)OCCO3)sc2cc(S(C)(=O)=O)ccc21`, the inhibition was -1%. To `Cn1nc(-c2ccccc2)c(CO)c1Sc1ccccc1` belongs -2%; to `Cc1cc(C)c(S(=O)(=O)N2CCOCC2)cc1C`, 0%. For the molecule `Cc1cccc(C(=O)N2CCc3c([nH]c4ccccc34)C2CC(C)C)n1` (stereo unspecified), the inhibition was 3%. Consider `CN(C)S(=O)(=O)c1ccc2oc(SCC(=O)Nc3ccccc3F)nc2c1`, for which the inhibition was 0%. Under `O=C(NNC(=O)c1ccccc1[N+](=O)[O-])Nc1ccccc1C(F)(F)F` stands 0%; under `Cc1cc(C(=O)NNC(=S)Nc2ccccc2C)cs1`, 0%; under `COC(=O)c1ccccc1NC(=O)C1CC(=O)N(c2ccc(OC)cc2)C1` (stereo unspecified), 0%. Under `Cc1noc(C)c1S(=O)(=O)N(C)Cc1ccccc1` stands -1%; under `CNCC(O)CN1CCN(c2ccccc2OC)CC1` (stereo unspecified), -1%. Under `Cc1ccc(CCCOC(=O)C[N+]2(C)CCCCC2)cc1` stands 0%.
